PubChem BioAssay (NCATS)
Results filed as inconclusive are left out. Unmarked numbers belong to inactive results. Activity calls are given as the source filed them. Calls follow the shape of the dose curve; as a rule, active = well fitted inhibition curve with a large enough effect; inconclusive = small, poorly fitted or top-dose-only effect; inactive = flat fitted curve, though single readings scatter.

biological target: Glutathione peroxidase 1 (Homo sapiens) (UniProt P07203); test: Primary qHTS Assay for Inhibitors of Recombinant Selenoprotein Glutathione Peroxidase 1 (GPX1) (AID 1845191); details: recombinant GPX1, GR-coupled NADPH fluorescence, 15 min; series mostly up to 48.8 µM; activity, negative = inhibition: at the top concentration
In short: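 10 nM GPX1 + cpd, 30 min RT; start w/ 1 mM GSH, 0.5 mM cumene hydroperoxide, 0.5 mM NADPH, 100 nM GR, 0.01% BSA; buffer 50 mM Tris-HCl pH 7.5, 2 mM EDTA, 150 mM NaCl; Fl 340/450, 0 & 15 min.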
% is scaled to controls: 0 for no effect and ±100 for the full control effect.
Also: nearly all actives have a fitted effect of over 65% in size.

Sequence of Glutathione peroxidase 1 (Homo sapiens) (P07203 whole entry, looked up): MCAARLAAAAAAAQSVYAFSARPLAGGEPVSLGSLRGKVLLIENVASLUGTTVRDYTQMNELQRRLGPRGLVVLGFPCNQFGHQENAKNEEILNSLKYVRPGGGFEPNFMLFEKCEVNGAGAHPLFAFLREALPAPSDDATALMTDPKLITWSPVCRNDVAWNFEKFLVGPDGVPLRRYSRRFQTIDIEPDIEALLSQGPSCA

SMILES | Potency | activity, negative = inhibition [%] | outcome
C/C=C/C(=O)N(CC)c1ccccc1C | inactive |  | 
O=C(O)COC(=O)Cc1ccccc1Nc1c(Cl)cccc1Cl |  | -15.8 | 
Cc1cccc(C)c1NC(=O)CC12CCCN1CCC2 |  |  | inactive
COc1ccc2cc(CCC(C)=O)ccc2c1 |  | 0.0537 | 
Cc1ccsc1C(=CCCN1CCC[C@@H](C(=O)O)C1)c1sccc1C | inactive |  | 
COC(=O)c1ccc(O)cc1 |  | -10.5 | 
CC(=O)OCC(=O)[C@@]1(O)CC[C@H]2[C@@H]3CCC4=CC(=O)C=C[C@]4(C)[C@@]3(F)[C@@H](O)C[C@@]21C |  |  | inactive
O=C(O)/C=C/c1ccc(Cn2ccnc2)cc1 | inactive |  | 
CCCCCOC(=O)Nc1nc(=O)n([C@@H]2O[C@H](C)[C@@H](O)[C@H]2O)cc1F | inactive |  | 
COc1ccc(O)cc1 |  | 3.8 | 
c1ccc2[nH]ccc2c1 |  | -15.7 | 
COCC(=O)Nc1c(I)c(C(=O)NCC(O)CO)c(I)c(C(=O)N(C)CC(O)CO)c1I (configuration not stated) |  | 1.91 | 
CCN1CC(CCN2CCOCC2)C(c2ccccc2)(c2ccccc2)C1=O (configuration not stated) |  | -11.5 | 
COc1ccc(NS(=O)(=O)c2ccc(N)cc2)nn1 |  | -17 | 
CCOC(=O)[C@H](CCc1ccccc1)N[C@@H](C)C(=O)N1CCC[C@H]1C(=O)O | inactive |  | 
CCN(CC)C(=O)c1cccc(C)c1 |  | -7.73 | 
FC(F)(F)C(Cl)Br (configuration not stated) |  | -6.89 | 
CN(C(=O)c1c(O)c2ccccc2n(C)c1=O)c1ccccc1 |  |  | inactive

SMILES | Potency | activity, negative = inhibition [%] | outcome
CC(=O)OCC(COC(C)=O)OC(C)=O |  |  | inactive
O=c1[nH]c(=O)n([C@H]2C[C@H](O)[C@@H](CO)O2)cc1I | inactive |  | 
CC(CN(C)C)C(C)(O)Cc1ccc(Cl)cc1 (configuration not stated) |  |  | inactive
OC[C@@H](O)[C@@H](O)[C@H](O)[C@H](O)CO |  |  | inactive
O=C(CCBr)N1CCN(C(=O)CCBr)CC1 |  | -7.71 | 
CC(=O)Nc1ccc(C(=O)O)cc1 |  | -16 | 
C=CCNC(N)=S |  | -29.2 | 
O[C@@H]1CO[C@H]2[C@@H]1OC[C@@H]2O |  | -9.51 | 
CC(C)c1cc2c(cc1S(=O)(=O)O)[C@@]1(C)CCC[C@@](C)(C(=O)O)[C@@H]1CC2 |  |  | inactive
COc1ccc(-c2cc(=O)c3c(O)cc(O[C@@H]4O[C@H](CO[C@@H]5O[C@@H](C)[C@H](O)[C@@H](O)[C@H]5O)[C@@H](O)[C@H](O)[C@H]4O)cc3o2)cc1O |  |  | inactive
OCCN1C[C@H](O)[C@@H](O)[C@H](O)[C@H]1CO | inactive |  | 
Cc1onc(-c2ccccc2)c1-c1ccc(S(N)(=O)=O)cc1 | inactive |  | 
CC(C)CCCC(C)CCCC(C)CCCCC(C)CCCC(C)CCCC(C)C (configuration not stated) |  | -20 | 
CCCCCCCC(=O)OCC(O)CO (configuration not stated) |  |  | inactive
CCCNC(C)(C)COC(=O)c1ccccc1 |  | -22.2 | 
Cc1cccc(Nc2ccccc2C(=O)O)c1C |  | -24.7 | 
CO[C@@]1(NC(=O)C(C(=O)O)c2ccc(O)cc2)C(=O)N2C(C(=O)O)=C(CSc3nnnn3C)CO[C@@H]21 (some centres not stated) |  | -17.8 | 
CN1CCCN=C1COC(=O)C(O)(c1ccccc1)C1CCCCC1 (configuration not stated) |  | -9.37 | 

biological target: Phospholipid hydroperoxide glutathione peroxidase GPX4 (Homo sapiens) (UniProt P36969); test: Primary qHTS Assay for Inhibitors of Recombinant Selenoprotein Glutathione Peroxidase 4 (GPX4) (AID 1845192); details: recombinant GPX4, GR-coupled NADPH fluorescence, 15 min; series mostly up to 50 µM; activity change, negative = inhibition: at the top concentration
In short: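 NADPH consumption, followed by fluorescence at 340/450 nm between 0 and 15 min, reports GPX4 activity via coupled glutathione reductase (100 nM). Enzyme 200 nM was pre-exposed to compound 30 min; 0.5 mM cumene hydroperoxide and 1 mM GSH served as substrates.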

Sequence of Phospholipid hydroperoxide glutathione peroxidase GPX4 (Homo sapiens) (P36969 whole entry, looked up): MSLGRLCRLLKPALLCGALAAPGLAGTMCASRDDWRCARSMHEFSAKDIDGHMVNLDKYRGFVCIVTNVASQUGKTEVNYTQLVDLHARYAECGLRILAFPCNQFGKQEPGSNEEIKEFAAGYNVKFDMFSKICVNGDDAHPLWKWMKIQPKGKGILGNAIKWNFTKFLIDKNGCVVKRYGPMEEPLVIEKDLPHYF

SMILES | Potency | outcome | activity change, negative = inhibition [%]
C/C=C/C(=O)N(CC)c1ccccc1C | inactive |  | 
O=C(O)COC(=O)Cc1ccccc1Nc1c(Cl)cccc1Cl |  | inactive | 
Cc1cccc(C)c1NC(=O)CC12CCCN1CCC2 |  | inactive | 
COc1ccc2cc(CCC(C)=O)ccc2c1 |  | inactive | 
Cc1ccsc1C(=CCCN1CCC[C@@H](C(=O)O)C1)c1sccc1C |  |  | -3.81
COC(=O)c1ccc(O)cc1 |  |  | -1.38
CC(=O)OCC(=O)[C@@]1(O)CC[C@H]2[C@@H]3CCC4=CC(=O)C=C[C@]4(C)[C@@]3(F)[C@@H](O)C[C@@]21C |  |  | 0.46
O=C(O)/C=C/c1ccc(Cn2ccnc2)cc1 | inactive |  | 
CCCCCOC(=O)Nc1nc(=O)n([C@@H]2O[C@H](C)[C@@H](O)[C@H]2O)cc1F | inactive |  | 
COc1ccc(O)cc1 |  | inactive | 
c1ccc2[nH]ccc2c1 |  |  | -15.9
COCC(=O)Nc1c(I)c(C(=O)NCC(O)CO)c(I)c(C(=O)N(C)CC(O)CO)c1I (configuration not stated) |  |  | 0.694
CCN1CC(CCN2CCOCC2)C(c2ccccc2)(c2ccccc2)C1=O (configuration not stated) |  |  | -14
COc1ccc(NS(=O)(=O)c2ccc(N)cc2)nn1 |  |  | -0.528
CCOC(=O)[C@H](CCc1ccccc1)N[C@@H](C)C(=O)N1CCC[C@H]1C(=O)O | inactive |  | 
CCN(CC)C(=O)c1cccc(C)c1 |  |  | -1.38
FC(F)(F)C(Cl)Br (configuration not stated) |  |  | -7.15
CN(C(=O)c1c(O)c2ccccc2n(C)c1=O)c1ccccc1 |  |  | -6.55

SMILES | Potency | outcome | activity change, negative = inhibition [%]
CC(=O)OCC(COC(C)=O)OC(C)=O |  | inactive | 
O=c1[nH]c(=O)n([C@H]2C[C@H](O)[C@@H](CO)O2)cc1I | inactive |  | 
CC(CN(C)C)C(C)(O)Cc1ccc(Cl)cc1 (configuration not stated) |  | inactive | 
OC[C@@H](O)[C@@H](O)[C@H](O)[C@H](O)CO |  |  | -0.371
O=C(CCBr)N1CCN(C(=O)CCBr)CC1 |  |  | -1.33
CC(=O)Nc1ccc(C(=O)O)cc1 |  |  | 4.65
C=CCNC(N)=S |  |  | 2.67
O[C@@H]1CO[C@H]2[C@@H]1OC[C@@H]2O |  |  | 1.74
CC(C)c1cc2c(cc1S(=O)(=O)O)[C@@]1(C)CCC[C@@](C)(C(=O)O)[C@@H]1CC2 |  | inactive | 
COc1ccc(-c2cc(=O)c3c(O)cc(O[C@@H]4O[C@H](CO[C@@H]5O[C@@H](C)[C@H](O)[C@@H](O)[C@H]5O)[C@@H](O)[C@H](O)[C@H]4O)cc3o2)cc1O |  |  | -10.1
OCCN1C[C@H](O)[C@@H](O)[C@H](O)[C@H]1CO | inactive |  | 
Cc1onc(-c2ccccc2)c1-c1ccc(S(N)(=O)=O)cc1 | inactive |  | 
CC(C)CCCC(C)CCCC(C)CCCCC(C)CCCC(C)CCCC(C)C (configuration not stated) |  |  | -25
CCCCCCCC(=O)OCC(O)CO (configuration not stated) |  | inactive | 
CCCNC(C)(C)COC(=O)c1ccccc1 |  |  | 3.59
Cc1cccc(Nc2ccccc2C(=O)O)c1C |  |  | -20.5
CO[C@@]1(NC(=O)C(C(=O)O)c2ccc(O)cc2)C(=O)N2C(C(=O)O)=C(CSc3nnnn3C)CO[C@@H]21 (some centres not stated) |  |  | 3.72
CN1CCCN=C1COC(=O)C(O)(c1ccccc1)C1CCCCC1 (configuration not stated) |  |  | -7.36
